# HT1080 IDH1KD tx – HT-1080 IDH1 knockdown cell toxicity (counter line); HT-1080 IDH1 knockdown viability, ATP luminescence, 48 h; Potency, µM (doses to about 46.1 µM), most hits filed as cytotoxic; 360,000 compounds, 2% hits; AID 686971
#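 Cytotoxicity counter-line: IDH1KD HT-1080, 48 h, CellTiter-Glo. Curves classed by r2, magnitude and activity.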
# DT40 TDP1 no CPT – qHTS for Inhibitors of human tyrosyl-DNA phosphodiesterase 1 (TDP1): qHTS in cells in absence of CPT | DT40 Tdp1-/- hTDP1 cells, no CPT, ATP luminescence, 48 h | 420,000 compounds, 15% hits | Potency, µM (highest dose often 46.2 µM), hits mostly inhibitors; further: nearly all actives have a fitted effect of over 55% in size
#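 Growth of hTDP1-complemented DT40 Tdp1-knockout cells is measured by ATP luminescence after at least 48 hr compound exposure at 37 °C, with DMSO substituting for the 20 nM CPT used in the parallel screen.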
# HT1080-NT tox – kills 2HG-producing HT-1080-NT fibrosarcoma cells; HT-1080-NT fibrosarcoma viability, CellTiter-Glo ATP luminescence, 48 h; 360,000 compounds, 1.6% hits; Potency, µM (series often up to 46.1 µM), actives largely listed as cytotoxic;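 further: NT is the 2HG producing partner of a matched IDH1 knockdown line; nearly all actives have a fitted effect of over 55% in size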
#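 HT-1080-NT; 750 cells/well; 5% FBS RPMI; 48 h compound, 37 degrees C; CellTiter-Glo luminescence; curve fitting and curve-class assignment.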
# ALOX12 inh – blocks human arachidonate 12S-lipoxygenase. P18054. purified 12hLO, xylenol orange hydroperoxide absorbance. Potency, µM (titrated, usually from 108 µM), most hits filed as inhibitors. 580,000 compounds, 1.1% hits
# Target sequence (P18054 whole entry, looked up): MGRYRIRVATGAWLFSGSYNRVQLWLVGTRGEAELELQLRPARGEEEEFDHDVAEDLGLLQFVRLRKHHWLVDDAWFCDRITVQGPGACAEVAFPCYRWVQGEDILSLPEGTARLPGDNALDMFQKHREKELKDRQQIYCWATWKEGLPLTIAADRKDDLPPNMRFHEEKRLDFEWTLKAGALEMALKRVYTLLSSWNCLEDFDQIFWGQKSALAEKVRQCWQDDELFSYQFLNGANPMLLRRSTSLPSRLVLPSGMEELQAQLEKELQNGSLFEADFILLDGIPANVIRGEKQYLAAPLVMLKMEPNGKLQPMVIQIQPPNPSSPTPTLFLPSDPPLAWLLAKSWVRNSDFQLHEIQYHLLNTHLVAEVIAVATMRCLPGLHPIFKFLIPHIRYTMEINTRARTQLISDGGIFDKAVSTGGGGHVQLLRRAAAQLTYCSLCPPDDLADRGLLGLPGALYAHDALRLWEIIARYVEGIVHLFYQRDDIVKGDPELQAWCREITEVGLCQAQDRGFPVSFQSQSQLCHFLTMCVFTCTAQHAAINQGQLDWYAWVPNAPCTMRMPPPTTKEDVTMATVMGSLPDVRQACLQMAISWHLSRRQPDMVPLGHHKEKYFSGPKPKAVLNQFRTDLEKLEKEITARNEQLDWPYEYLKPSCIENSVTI
#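 Purified human 12hLO at 150 nM in 25 mM Hepes, 0.01% Triton X-100, pH 7.0, preincubated 15 min at room temperature with compound. Reaction started with 40 uM arachidonic acid, 30 min at room temperature. Hydroperoxide measured by Fe-xylenol orange, 573/405 nm absorbance ratio.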
# IL-1B inflam inh – blocks inflammasome-driven IL-1 beta release. THP-1 LPS/ATP IL-1B secretion, AlphaLISA, 16 h; hits give low values. activity change, % at 57.5 µM. 360,000 compounds, 4.7% hits; in the data active means activity change below about -50%; inconclusive means mostly about -30% to -49%
#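 Secreted IL-1B measured by AlphaLISA bead assay after 16 h compound exposure of THP-1 cells; compounds (final up to 57.5 uM) added 1 h before LPS (250 ng/mL) and ATP (1.25 mM) stimulation; lower signal means less secretion.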
# TDP1 cell CPT – DT40-hTDP1 cell growth loss with CPT; chicken DT40 Tdp1-/-;hTDP1 cells + 20 nM CPT, ATP luminescence, 48 h; Potency, µM (titrated, usually from 46.2 µM), actives largely listed as inhibitors; 420,000 compounds, 12% hits; further: nearly all actives have a fitted effect of over 55% in size
#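 Chicken DT40 Tdp1-/- cells complemented with human TDP1, 400 cells/well, exposed to compounds plus 20 nM camptothecin for at least 48 h at 37 C; viability read as ATP content by CellTiter-Glo luminescence.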
# Numbers stand for hits; - = inactive; ? = inconclusive; . = no result shown. The entries come from a sample that favours hits as a whole. Unless noted, the call rests on the fitted dose curve; in most records, active means well fitted curve in the direction sought with a large enough effect; inconclusive means small, poorly fitted or top-dose-only effect, or another doubt; inactive means no such curve, though single readings can be large; an effect the other way counts as inactive or inconclusive.
SMILES,HT1080 IDH1KD tx,DT40 TDP1 no CPT,HT1080-NT tox,ALOX12 inh,IL-1B inflam inh,TDP1 cell CPT
Cc1cc(C2C(C#N)=C(N)Oc3n[nH]c(C)c32)c(C)s1 (centres undefined),-,?,?,?,?,8.2µM
COc1ccc(N2CCN(C(CNC(C)=O)c3ccco3)CC2)cc1 (centres undefined),-,-,-,-,-,-
Cc1ccc(O)c(N=Cc2cccs2)c1,-,?,-,?,-,23µM
Cc1ccc(-c2noc(CSc3nnc(Cc4cccs4)n3-c3ccccc3)n2)cc1,-,20.6µM,-,-,-,20.6µM
O=C(Cn1c(=O)n(-c2ccc(Cl)cc2)c(=O)c2c3c(sc21)CCC3)c1ccc(F)cc1,.,9.2µM,.,?,.,8.2µM
Cc1c(C#N)c(NC(=O)CCl)n(Cc2ccc(F)cc2)c1C,?,5.8µM,?,-,-77,5.2µM
Cc1ccc(CN(C(=O)c2ccc([N+](=O)[O-])cc2)c2ccccn2)cc1,.,?,.,-,.,?
CCOCCOC(=O)C1=C(C)NC2=C(C(=O)CC(c3cccs3)C2)C1c1ccsc1 (centres undefined),-,?,?,-,-,?
COc1cccc(NC(=O)Nc2nnc(Cc3ccccc3F)s2)c1,?,23.1µM,-,?,-,?
COc1ccc2[nH]c(C)c(CCNC(=S)Nc3cc(C)ccc3C)c2c1,-,9.2µM,-,?,-,8.2µM
Cc1c(Cl)cccc1Nc1nc(N)c(C(=O)C(C)C)s1,.,.,.,-,.,.
COC(=O)N/N=C/c1cc(Cl)cc(Cl)c1OCCCOc1ccccc1,.,.,.,-,.,.
CC(C)(CNc1ccc(S(=O)(=O)C(F)(F)F)cc1[N+](=O)[O-])N1CCOCC1,-,?,-,-,-53,?
COc1cccc(-c2nc(CS(=O)(=O)CC(=O)NCCCN3CCOCC3)c(C)o2)c1,-,-,-,-,-77,-
CN(C)c1nc(Nc2ccc(F)cc2)nc(Oc2ccc(F)cc2)n1,-,?,-,-,-,?
COc1ccc(CCNS(=O)(=O)c2ccc(N3CCCC3=O)cc2)cc1,-,21µM,-,-,-,21µM
OC(COc1ccc(CNCCc2ccc(C(F)(F)F)cc2)cc1)CN1CCCCC1 (centres undefined),23.1µM,5.8µM,23.1µM,-,-,4.61µM
C/C(=N/NC(N)=S)c1ccc([N+](=O)[O-])cc1,.,.,.,-,.,.
COc1ccc(/C=C/c2c([N+](=O)[O-])c(=O)n(C)c(=O)n2C)cc1OC,-,-,-,-,-,-
CCCc1cc(=O)c2c(O)ccc(OC)c2o1,-,-,-,25µM,-,-
O=C(CS(=O)(=O)c1ccccc1)c1ccc(Br)cc1,.,.,.,-,.,.
CC(=O)Nc1ccc(N2CCCC(C)C2)c([N+](=O)[O-])c1 (centres undefined),-,23.1µM,?,-,-,-
O=C(c1ccc2c(c1)OCO2)C1CCCN(Cc2ccc3cccc(F)c3n2)C1 (centres undefined),-,20.6µM,-,-,-,?
COc1ccc(-c2nnc(NC(=O)c3ccc(S(=O)(=O)N4COCC4(C)C)cc3)o2)cc1,8.2µM,3.7µM,?,-,-,3.7µM
COc1ccc(Cn2c(C3CCN(C(=O)c4ccccc4Cl)CC3)n[nH]c2=O)cc1,.,.,.,-,.,.
SMILES,HT1080 IDH1KD tx,DT40 TDP1 no CPT,HT1080-NT tox,ALOX12 inh,IL-1B inflam inh,TDP1 cell CPT
Cc1ccc(OCC(=O)Nc2c(NC3CCCC3)c3ccccc3oc2=O)cc1,.,.,.,-,.,.
Cc1ccc(Oc2ncc(-c3ccc(Cl)cc3)cn2)cc1,-,-,-,-,-,-
O=C(NC1CCCCC1)N1CCC2(CC1)Nc1ccccc1-n1cccc12,.,.,.,-,.,.
Cc1ccc(C(=O)N[C@H]2CO[C@H]3[C@@H]2OC[C@@H]3Nc2nccc(-c3ccc(-c4ccccc4)cc3)n2)cc1,.,.,.,-,.,.
Cc1cc(CN(C)C(=O)c2ccc3nc(Cc4ccccc4F)oc3c2)on1,-,?,-,-,-81,?
CCCc1[nH]nc2c1C(CCC)C(C#N)=C(N)O2 (centres undefined),-,-,-,-,-,-
Cc1cc(Nc2cccc(C(F)(F)F)c2)nc2ccc(NC(=O)c3ccc(N(C)C)cc3)cc12,.,4.6µM,.,-,.,5.2µM
O=C(c1c[nH]c(C(=O)C(Cl)(Cl)Cl)c1)c1ccc(F)cc1Cl,26µM,13µM,-,-,-63,?
Cc1sc2c(c1C)c(=O)n(-c1ccc(Cl)cc1)c(=O)n2CC(=O)c1ccccc1,.,-,.,-,.,-
COc1ccc(N2CCN(C(=O)CSCc3ccc(C)cc3)CC2)cc1,.,18µM,.,?,.,21µM
Cc1sc2ccccc2[n+]1CCCCBr,.,5.6µM,.,.,.,4µM
